Results published in the supplement of paper PMC11417369.
The full ranking holds about 25,000 sequences; the median of “ln(normalized median fluorescence intensity)” is about 6.7, and the highest 2% start at about 10. This is one part of a sample in which the highest values are shown more often than they occur.

The sequences below were run on PfHDP1 homeodomain (GST-tagged) (assay: gcPBM binding intensity (ln(normalized median fluorescence intensity)); higher = stronger DNA binding).
Method in brief: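 An Agilent 4 × 180k array carrying primer-extended double-stranded 36-bp intergenic genomic probes and negative controls received GST-tagged P. falciparum DNA-binding domains expressed in E. coli, about 25 μg on average, for 1 h. The binding buffer contained 1× PBS, 1% milk, 0.2 mg/ml BSA, 0.5% salmon testes DNA and 0.03% Triton X-100. Binding intensity is the top Masliner-normalised natural-log median intensity across replicate spots of either probe orientation, read after Alexa488 anti-GST antibody staining and a 488 nm scan.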

Q: “TCATTAAATGTTTAGGTGCATACTTTAATTTTTAAT [GTGCAC_site9906]” was tested. Which “gcPBM binding intensity (ln)” value did it give?
A: 9.31

Q: With “ATATGCACTTTTTGCACACGTATGAATAACAAAATA [CACACA_site1810]” as the sequence, how does the “gcPBM binding intensity (ln)” value read?
A: 11.2

Q: Which “gcPBM binding intensity (ln)” value does the source give for ATTATTAATAATTGTGTGCACAAATATTTATATGCT here?
A: 10.6

Q: Which “gcPBM binding intensity (ln)” value does the source give for ACATATTAAATATGAGTGCAATATATATATATATAA here?
A: 9.25

Q: “ATTGTATATGTATATGCACACAATATATGTACTTAT [CACACA_site2611]” was tested. Which “gcPBM binding intensity (ln)” value did it give?
A: 9.66

Q: For “CGTATGCACAAATTATGTACTTATATATATATATAT [XGTACX_site2348]”, which “gcPBM binding intensity (ln)” value is on record?
A: 10.9

Q: How did the “gcPBM binding intensity (ln)” value turn out when “GTACATAATTATTATGCACACATATTTTTATGTATT [CACACA_site8132]” was run?
A: 10.5

Q: “ATACATGTTTTATGTGCACACAAAGTTGTTATGAGG [CACACA_site4032]” was tested. Which “gcPBM binding intensity (ln)” value did it give?
A: 10.8

Q: For “AAAAATATAAAAATAGCACACATATATACATATATA [CACACA_site7901]”, which “gcPBM binding intensity (ln)” value is on record?
A: 6.67

Q: Which “gcPBM binding intensity (ln)” value does the source give for “TTTTATTTTTTATTTGCACACAATATGTAAAAAAAT [CACACA_site2927]” here?
A: 10.6

Q: How did the “gcPBM binding intensity (ln)” value turn out when “ATGCACTCATTGTGCACACGCATATTACGAAAAGAA [CACACA_site2638]” was run?
A: 10.8

Q: With “AGGATATAAAGTTGTGCATGTCAAGTGCACCGTATT [TGCATGCA_site451]” as the sequence, how does the “gcPBM binding intensity (ln)” value read?
A: 10.2

Q: How did the “gcPBM binding intensity (ln)” value turn out when “ATATATATTAATTTTGTGCACAAATGGAAATGTTTG [GTGCAC_site9971]” was run?
A: 10.9

Q: How did the “gcPBM binding intensity (ln)” value turn out when “GTGTATTTTGTGCGCACACACATGCAAAAAGAAATA [CACACA_site6660]” was run?
A: 9.54

Q: With “AATATCATCAAACGCACACATACATAAATATATTAT [CACACA_site2174]” as the sequence, how does the “gcPBM binding intensity (ln)” value read?
A: 7.74

Q: “ACGCACGAAATAAATACATGCATATTGTAAAAATTA [TGCATGCA_site310]” was tested. Which “gcPBM binding intensity (ln)” value did it give?
A: 8.99

Q: How did the “gcPBM binding intensity (ln)” value turn out when “TGCCCTAACCATACTACACACACTGCTCAAAATAGT [CACACA_site2219]” was run?
A: 7.09

Q: Which “gcPBM binding intensity (ln)” value does the source give for “AAAATATATTCAACTTGTACATATATATATATATAT [XGTACX_site7629]” here?
A: 9.4

Q: With “TATAAATATAAATACACACACACATCAATACAGATA [CACACA_site5850]” as the sequence, how does the “gcPBM binding intensity (ln)” value read?
A: 6.87

Q: With “TTTTTTTATCAATGTTGTACTTTTTTTTTTTTCCAT [XGTACX_site8864]” as the sequence, how does the “gcPBM binding intensity (ln)” value read?
A: 6.18

Q: With “TTAAAAAAGAATTGTGCACACACAAAAAATGTTCAT [CACACA_site1102]” as the sequence, how does the “gcPBM binding intensity (ln)” value read?
A: 10.6

Q: Which “gcPBM binding intensity (ln)” value does the source give for “TAAAGGTGAACAATACGTACATAAGAACTTATGAGG [XGTACX_site4216]” here?
A: 6.43

Q: With “TGTCCTTATTTGCACACACACATATAAGAAATTTAA [CACACA_site7485]” as the sequence, how does the “gcPBM binding intensity (ln)” value read?
A: 10.5

Q: GCGTGTGTACAATGAGTGCATATCTAAAGGGAAGAT was tested. Which “gcPBM binding intensity (ln)” value did it give?
A: 9.43

Q: For “CCTTTTTTTTTTTTATGTACTAAAATAAAATTAGAA [XGTACX_site5956]”, which “gcPBM binding intensity (ln)” value is on record?
A: 6.14
